SMILES strings stand for the structures. Activity calls are given as the source filed them. The calls were made as follows: active = hit-call score of the fitted dose curve at least 0.9, where 1 is the maximum; inactive = score below 0.9.

Five compounds from PubChem BioAssay (EPA / NIEHS) can be followed below.

Holding throughout (details): mRNA level, 48 h; actives raise or lower the signal
Read-out in assay [1]: MYC, MYC (gene 4609)
As to the kind of experiment: LTEA_HepaRG_MYC: Life Technologies and Expression Analysis (LTEA) Assay for MYC using HepaRG (AID 2283518). The method in brief:
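qRT-PCR read-out of MYC transcript (Fluidigm TaqMan, housekeeping-normalized) after 48 h chemical exposure of HepaRG cells; eight concentrations, top 100 uM, half-log steps. Bidirectional curve fitting against 0.5% DMSO vehicle baseline.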

Read-out in assay [2]: matrix metalloproteinase-3 (MMP3), MMP3 (gene 4314)
The experiment in a line: LTEA_HepaRG_MMP3: Life Technologies and Expression Analysis (LTEA) Assay for matrix metalloproteinase-3 (MMP3) using HepaRG (AID 2283519). The method in brief:
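Human liver HepaRG cultures received chemicals (top concentration 100 uM, 0.5% DMSO) for 48 h in duplicate. MMP3 mRNA induction or loss was then assessed via TaqMan qRT-PCR with housekeeping-gene normalisation.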

Read-out in assay [3]: Paternally Expressed 10 (PEG10), PEG10 (gene 23089)
As to the kind of experiment: LTEA_HepaRG_PEG10: Life Technologies and Expression Analysis (LTEA) Assay for Paternally Expressed 10 (PEG10) using HepaRG (AID 2283520).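 As to AC50: differentiated HepaRG human liver cells in serum-free induction medium with 0.5% DMSO; PEG10 transcript by qRT-PCR normalised to ACTB GAPDH and POLR2A.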 The procedure, abridged: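 PEG10 transcript measured by Fluidigm qRT-PCR, normalized to three housekeeping genes, in HepaRG cells treated 48 h (highest 100 uM, half-log steps, 0.5% DMSO vehicle). Cells plated 48 h before switching to serum-free induction medium.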

Read-out in assay [4]: Nuclear factor NF-kappa-B p105 subunit (Homo sapiens) (UniProt P19838)
The experiment in a line: LTEA_HepaRG_NFKB1: Life Technologies and Expression Analysis (LTEA) Assay for Nuclear Factor Kappa B Subunit 1 (NFKB1) using HepaRG (AID 2283521).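 Also: differentiated human HepaRG liver cells in serum-free induction medium.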 The procedure, abridged: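 NFKB1 transcript was measured by TaqMan qRT-PCR on Fluidigm arrays, normalised to three housekeeping genes and fitted in both directions against 0.5% DMSO. HepaRG cells were dosed in duplicate for 48 h in serum-free induction medium, eight half-log steps from 100 uM.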

Read-out in assay [5]: Protein phosphatase 2A (PPP2R4), PTPA (gene 5524)
The experiment in a line: LTEA_HepaRG_PPP2R4: Life Technologies and Expression Analysis (LTEA) Assay for Protein phosphatase 2A (PPP2R4) using HepaRG (AID 2283522). The procedure, abridged: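 Expression was quantified by Fluidigm qRT-PCR normalised to three housekeeping genes after 48 h treatment. Human HepaRG cells received an 8-point series from 100 µM downward by half-logs, in duplicate with 0.5% DMSO vehicle and 1 mM phenobarbital as induction control.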

Read-out in assay [6]: Phosphatase and tensin (PTEN), PTEN (gene 5728)
The experiment in a line: LTEA_HepaRG_PTEN: Life Technologies and Expression Analysis (LTEA) Assay for Phosphatase and tensin (PTEN) using HepaRG (AID 2283523). The method in brief: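 Expression of PTEN is quantified in the human liver line HepaRG following two days of dosing (top concentration 100 uM, half-log dilutions, 0.5% DMSO). Values derive from bidirectional curve fitting relative to DMSO controls.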

Read-out in assay [7]: solute carrier (SLC22A1), SLC22A1 (gene 6580)
As to the kind of experiment: LTEA_HepaRG_SLC22A1: Life Technologies and Expression Analysis (LTEA) Assay for solute carrier (SLC22A1) using HepaRG (AID 2283524).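 As to AC50: differentiated human HepaRG liver cells in serum-free induction medium.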 The method in brief: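 Transcript induction or suppression of SLC22A1 in human HepaRG cultures is scored after 48 h chemical treatment, with DMSO (0.5%) as baseline for bidirectional fitting. Concentrations span eight half-log points topping at 100 uM.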

Read-out in assay [8]: Nuclear factor erythroid 2-related factor 2 (Homo sapiens) (UniProt Q16236)
As to the kind of experiment: LTEA_HepaRG_NFE2L2: Life Technologies and Expression Analysis (LTEA) Assay for Nuclear factor erythroid 2-related factor 2 (NFE2L2) Transcription Factor using HepaRG (AID 2283527). The method in brief: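 Human liver HepaRG line treated in duplicate for 48 h with an eight-point series topping at 100 uM. Gene expression of NFE2L2 by qRT-PCR, bidirectionally fitted against the vehicle control.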

Read-out in assay [9]: succinate dehydrogenase complex iron sulfur subunit B (SDHB), SDHB (gene 6390)
The experiment in a line: LTEA_HepaRG_SDHB: Life Technologies and Expression Analysis (LTEA) Assay for succinate dehydrogenase complex iron sulfur subunit B (SDHB) using HepaRG (AID 2283528). The procedure, abridged: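 SDHB transcript level read by TaqMan qRT-PCR, housekeeping-normalised (ACTB, GAPDH, POLR2A), after 48 h chemical treatment of plated HepaRG cells; eight concentrations top 100 uM, half-log steps, 0.5% DMSO, duplicates; fitted both directions against DMSO.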

Read-out in assay [10]: Signal transducer and activator of transcription 3 (Homo sapiens) (UniProt P40763)
The experiment in a line: LTEA_HepaRG_STAT3: Life Technologies and Expression Analysis (LTEA) Assay for Signal transducer and activator of transcription (STAT3) using HepaRG (AID 2283529). The method in brief:
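In this transcriptional endpoint, HepaRG cultures receive test chemicals at up to 100 uM for 48 h, tested in duplicate. STAT3 mRNA is normalized to ACTB, GAPDH and POLR2A.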

Read-out in assay [11]: solute carrier (SLCO1B1), SLCO1B1 (gene 10599)
As to the kind of experiment: LTEA_HepaRG_SLCO1B1: Life Technologies and Expression Analysis (LTEA) Assay for solute carrier (SLCO1B1) using HepaRG (AID 2283530). The method in brief:
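SLCO1B1 transcript read by qRT-PCR (Fluidigm arrays), normalized to three housekeeping genes, after 48 h chemical exposure of HepaRG cells; bidirectional concentration-response fitting versus 0.5% DMSO baseline. Eight-point half-log series, maximum 100 uM.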

Read-out in assay [12]: Transforming Growth Factor (TGFA), TGFA (gene 7039)
The experiment in a line: LTEA_HepaRG_TGFA: Life Technologies and Expression Analysis (LTEA) Assay for Transforming Growth Factor (TGFA) using HepaRG (AID 2283532). The procedure, abridged: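 Gene expression of TGFA was quantified by qRT-PCR after human HepaRG cells were treated for 48 h with test chemicals (eight concentrations, highest 100 uM, 0.5% DMSO). Activity in either direction was fitted relative to DMSO.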

Read-out in assay [13]: Transforming Growth Factor (TGFB1), TGFB1 (gene 7040)
As to the kind of experiment: LTEA_HepaRG_TGFB1: Life Technologies and Expression Analysis (LTEA) Assay for Transforming Growth Factor (TGFB1) Transporter using HepaRG (AID 2283533). The method in brief: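 qRT-PCR readout of TGFB1 transcript in HepaRG lysates, normalized to three housekeeping genes; gain or loss of signal fitted relative to 0.5% DMSO vehicle. Exposure: 48 h, 8-point curve from 100 uM, duplicate wells.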

Read-out in assay [14]: TIMP1, TIMP1 (gene 7076)
As to the kind of experiment: LTEA_HepaRG_TIMP1: Life Technologies and Expression Analysis (LTEA) Assay for TIMP1 using HepaRG (AID 2283534).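 Also: TaqMan qRT-PCR signal normalized to ACTB GAPDH and POLR2A housekeeping genes.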 The procedure, abridged:
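HepaRG, 48 h exposure, 8-pt half-log series from 100 uM in 0.5% DMSO, duplicates; TIMP1 transcript by Fluidigm qRT-PCR, housekeeping-normalized; bidirectional curve fit vs DMSO baseline.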

Read-out in assay [15]: Tumor necrosis factor receptor 1 (TNFRSF1A), TNFRSF1A (gene 7132)
The experiment in a line: LTEA_HepaRG_TNFRSF1A: Life Technologies and Expression Analysis (LTEA) Assay for Tumor necrosis factor receptor 1 (TNFRSF1A) using HepaRG (AID 2283535). The procedure, abridged:
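HepaRG, 48 h plating then 48 h chemical exposure, serum-free induction media; 8-pt CRC from 100 uM, half-log, 0.5% DMSO vehicle, duplicates. Readout: TaqMan qRT-PCR (Fluidigm), housekeeping-gene normalized; bidirectional fit vs DMSO.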

Read-out in assay [16]: Thyroid Hormone Responsive (THRSP), THRSP (gene 7069)
As to the kind of experiment: LTEA_HepaRG_THRSP: Life Technologies and Expression Analysis (LTEA) Assay for Thyroid Hormone Responsive (THRSP) using HepaRG (AID 2283536). The procedure, abridged: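 Cell model: human HepaRG, approx. 100,000 cells/well, 0.5% DMSO vehicle. Exposure lasts 48 h; phenobarbital 1 mM serves as induction positive control. Gene expression is measured by qRT-PCR against three endogenous control genes.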

Read-out in assay [17]: Pyruvate Dehydrogenase Kinase 4 (PDK4), PDK4 (gene 5166)
The experiment in a line: LTEA_HepaRG_PDK4: Life Technologies and Expression Analysis (LTEA) Assay for Pyruvate Dehydrogenase Kinase 4 (PDK4) using HepaRG (AID 2283525). The procedure, abridged: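 Eight-point, half-log concentration series (max 100 uM, 0.5% DMSO) applied to differentiated HepaRG cells for 48 h in duplicate. Endpoint: PDK4 mRNA induction or repression by qRT-PCR against DMSO baseline.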

Read-out in assay [18]: sulfotransferase 2A1 (SULT2A1), SULT2A1 (gene 6822)
The experiment in a line: LTEA_HepaRG_SULT2A1: Life Technologies and Expression Analysis (LTEA) Assay for sulfotransferase 2A1 (SULT2A1) using HepaRG (AID 2283531). The procedure, abridged: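 HepaRG, 48 h chemical exposure, 8-pt half-log curve from 100 uM in 0.5% DMSO, duplicates. Readout: TaqMan qRT-PCR of SULT2A1 mRNA, housekeeping-normalized. Bidirectional fit vs DMSO baseline.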

Read-out in assay [19]: UDP glucuronosyltransferase (UGT1A1), UGT1A1 (gene 54658)
The experiment in a line: LTEA_HepaRG_UGT1A1: Life Technologies and Expression Analysis (LTEA) Assay for UDP glucuronosyltransferase (UGT1A1) using HepaRG (AID 2283538). The procedure, abridged:
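UGT1A1 transcript level, measured by qRT-PCR with three housekeeping genes for normalization, after 48 h treatment of human HepaRG cells (0.5% DMSO, duplicates, up to 100 uM, half-log steps, 8 points). Curves fit both directions against DMSO baseline.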

Signal transducer and activator of transcription 3 (Homo sapiens), sequence (P40763 whole entry, looked up): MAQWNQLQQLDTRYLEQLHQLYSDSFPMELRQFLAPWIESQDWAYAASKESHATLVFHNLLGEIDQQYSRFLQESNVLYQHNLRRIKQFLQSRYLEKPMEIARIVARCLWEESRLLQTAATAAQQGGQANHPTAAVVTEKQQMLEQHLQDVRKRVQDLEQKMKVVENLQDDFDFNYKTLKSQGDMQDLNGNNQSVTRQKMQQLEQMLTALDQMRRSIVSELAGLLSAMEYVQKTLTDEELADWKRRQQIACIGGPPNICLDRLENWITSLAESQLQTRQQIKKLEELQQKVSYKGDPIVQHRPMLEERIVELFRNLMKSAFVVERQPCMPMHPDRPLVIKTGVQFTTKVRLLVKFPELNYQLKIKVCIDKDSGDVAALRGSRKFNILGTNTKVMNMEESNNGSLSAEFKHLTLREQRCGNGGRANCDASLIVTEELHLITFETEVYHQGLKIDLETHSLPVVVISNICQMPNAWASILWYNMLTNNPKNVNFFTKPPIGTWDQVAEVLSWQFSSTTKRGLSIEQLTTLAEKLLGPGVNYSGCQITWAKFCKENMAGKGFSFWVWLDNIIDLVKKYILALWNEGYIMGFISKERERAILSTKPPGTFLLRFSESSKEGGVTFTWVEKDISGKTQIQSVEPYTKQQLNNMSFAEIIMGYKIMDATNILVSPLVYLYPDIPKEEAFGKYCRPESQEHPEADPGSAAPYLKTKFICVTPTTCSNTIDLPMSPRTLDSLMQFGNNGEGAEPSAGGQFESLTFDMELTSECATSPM
Nuclear factor erythroid 2-related factor 2 (Homo sapiens), sequence (Q16236 whole entry, looked up): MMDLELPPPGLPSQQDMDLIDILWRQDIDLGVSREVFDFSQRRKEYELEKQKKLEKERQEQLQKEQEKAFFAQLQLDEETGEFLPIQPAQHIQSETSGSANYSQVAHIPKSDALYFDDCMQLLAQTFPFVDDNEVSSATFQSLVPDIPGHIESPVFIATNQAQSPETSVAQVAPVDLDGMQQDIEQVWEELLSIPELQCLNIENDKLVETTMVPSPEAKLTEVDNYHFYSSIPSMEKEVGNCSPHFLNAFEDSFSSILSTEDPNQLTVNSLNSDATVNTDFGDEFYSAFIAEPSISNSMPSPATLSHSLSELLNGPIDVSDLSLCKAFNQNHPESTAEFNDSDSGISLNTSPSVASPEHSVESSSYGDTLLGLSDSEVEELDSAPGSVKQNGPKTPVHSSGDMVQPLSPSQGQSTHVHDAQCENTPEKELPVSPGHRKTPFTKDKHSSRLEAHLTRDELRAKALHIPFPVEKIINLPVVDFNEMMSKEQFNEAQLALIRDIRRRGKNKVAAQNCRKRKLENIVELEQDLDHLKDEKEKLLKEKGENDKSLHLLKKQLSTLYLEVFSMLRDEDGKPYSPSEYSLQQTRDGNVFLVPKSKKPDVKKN
Nuclear factor NF-kappa-B p105 subunit (Homo sapiens), sequence (P19838 whole entry, looked up): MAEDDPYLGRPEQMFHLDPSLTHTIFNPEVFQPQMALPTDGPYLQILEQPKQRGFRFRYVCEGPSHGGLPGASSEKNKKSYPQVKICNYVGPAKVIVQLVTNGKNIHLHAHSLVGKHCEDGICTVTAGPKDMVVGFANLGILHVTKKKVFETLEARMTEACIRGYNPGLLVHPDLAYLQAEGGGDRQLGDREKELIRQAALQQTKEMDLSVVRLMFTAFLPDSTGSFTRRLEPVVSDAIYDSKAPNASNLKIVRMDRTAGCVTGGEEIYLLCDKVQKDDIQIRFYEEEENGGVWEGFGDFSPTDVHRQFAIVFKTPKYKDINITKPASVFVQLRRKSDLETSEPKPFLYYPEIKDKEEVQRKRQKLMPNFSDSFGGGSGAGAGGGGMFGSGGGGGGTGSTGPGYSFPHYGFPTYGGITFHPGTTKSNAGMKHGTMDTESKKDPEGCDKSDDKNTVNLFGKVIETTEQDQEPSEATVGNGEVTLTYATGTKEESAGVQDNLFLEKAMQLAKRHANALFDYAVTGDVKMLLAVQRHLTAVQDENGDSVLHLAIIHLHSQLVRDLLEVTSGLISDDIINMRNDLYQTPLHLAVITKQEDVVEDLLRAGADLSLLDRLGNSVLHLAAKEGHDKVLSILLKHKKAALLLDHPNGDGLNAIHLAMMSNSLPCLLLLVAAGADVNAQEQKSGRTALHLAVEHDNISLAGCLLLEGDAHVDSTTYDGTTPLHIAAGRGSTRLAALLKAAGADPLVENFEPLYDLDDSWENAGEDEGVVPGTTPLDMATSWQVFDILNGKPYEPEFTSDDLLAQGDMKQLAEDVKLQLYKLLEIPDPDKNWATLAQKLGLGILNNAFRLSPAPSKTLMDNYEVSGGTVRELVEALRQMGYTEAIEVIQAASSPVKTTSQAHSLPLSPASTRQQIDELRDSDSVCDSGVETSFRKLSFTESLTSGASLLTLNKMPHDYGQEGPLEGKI

For `Cc1ccc(S(=O)(=O)NC(=O)NN2CCCCCC2)cc1`, the compound was classed as inactive in assay [1], in assay [2], in [3], in assay [4], in [5] and in assay [6]. The result in assay [7], in assay [8], in [9], in assay [10], in assay [11] and in assay [12] was inactive. For the same compound, the compound was called inactive in [13], in [14], in assay [15] and in assay [16].

Turning to `CCCCCCCCN(C)C`, the compound was called inactive in [1], in assay [2], in assay [3], in assay [5], in assay [6] and in assay [7]. Further, the compound was classed as inactive in assay [17], in [8], in assay [9], in assay [10], in assay [11] and in [18]. The compound was classed as inactive in assay [12], in assay [13], in assay [14], in assay [15] and in assay [16].

For the compound `C=CCc1cc(S(=O)(=O)c2ccc(O)c(CC=C)c2)ccc1O`, the AC50 is 90 µM (active) in [1]; 92.2 µM (active) in [2]; 71 µM (active) in [3]; 50 µM (active) in assay [6]; 89 µM (active) in assay [7]; 85.4 µM (active) in assay [11]. Also, the AC50 in [16] was 88.4 µM (active). Moreover, the outcome in assay [4], in assay [5], in assay [8], in assay [9], in [10] and in assay [12] was inactive. Moreover, the outcome in [13], in assay [14] and in [15] was inactive.

Turning to `CCOC(N)=O`, the outcome in assay [1], in assay [2], in assay [3], in assay [5], in [6] and in assay [7] was inactive. Besides, the outcome in assay [17], in assay [8], in [9], in assay [10], in assay [11] and in assay [12] was inactive. Further, the compound was called inactive in assay [13], in assay [14], in assay [15], in assay [16] and in assay [19].

`COCc1nnc(-c2ccc[n+]([O-])c2)n1-c1c(Cl)c(Cl)cc2[nH]c(=O)c(=O)[nH]c12`: the call in [1], in assay [2], in assay [3], in assay [5], in assay [6] and in assay [7] was inactive. In addition, the call in assay [17], in [8], in [9], in assay [10], in [11] and in assay [18] was inactive. Further, the result in assay [12], in [13], in assay [14], in assay [15], in assay [16] and in [19] was inactive.
